Assay outcomes (PubChem)
FUS suppressor: qHTS for Suppressors of FUS Proteinopathy: Primary screen using FUS-linked yeast assay; S. cerevisiae FUS-expressing, growth rescue, OD600, 24 h; Potency, µM (titrated, usually from 76.6 µM), hits mostly activators; actives 0.24% (n = 390,000); AID 1347120, 2019;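 note: plate controls were DMSO vehicle for no effect and reference control for full effect; nearly all actives have a fitted effect of over 55% in size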
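Galactose (2%) drives FUS expression in yeast precultured in raffinose; seeding density OD 0.005. Test compounds incubated 24hr at 30C and 99% humidity before absorbance at 600 nm was measured.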
aSyn yeast inh: qHTS of alpha-syn Inhibitors | Yeast expressing alpha-synuclein, growth rescue, BacTiter-Glo, 24 h | Potency, µM (highest dose often 46.1 µM), without a hit: at the highest dose growth rescue (activation), hits mostly activators | actives 0.14% (n = 370,000); note: % of control where 0% means no effect; nearly all actives have a fitted effect of over 65% in size
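Readout is rescue of growth in alpha-synuclein-expressing yeast, so inhibitors of toxicity appear as activators. Growth after 24 hr at 30 deg C in galactose medium is quantified by luminescence.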
Abeta rescue: qHTS for compounds that reverse cellular toxicity of Amyloid beta (A-beta) peptide in yeast: Primary Screen; AID 1347071, 2019; actives 0.063% (n = 410,000); yeast expressing A-beta42, growth rescue, OD600, 48 h; response scale: 0% DMSO, 100% iron-clioquinol control; Potency, µM (series often up to 46.1 µM), usual class: activators; note: nearly all actives have a fitted effect of over 55% in size
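Growth rescue measured by 600 nm absorbance after 48 h yeast culture at 30 C with compound. Values normalized between DMSO and an equimolar ferric chloride plus clioquinol control.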
TDP-43 yeast inh: qHTS of TDP-43 Inhibitors | actives 1.8% (n = 410,000) | Potency, µM (highest dose often 46.1 µM), without a hit: at the top dose growth rescue (activation), usual class: activators | TDP-43 expressing yeast growth rescue, BacTiter-Glo, 24 h; note: % of control where 0% means no effect; nearly all actives have a fitted effect of over 50% in size
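Galactose-induced TDP-43 yeast, OD600=0.02, compound pinned; 24 hr, 30 deg C; BacTiter-Glo luminescence for growth. Inhibitors of TDP-43 toxicity read as activators.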
* hit, by the source's call; i = inactive; ? = inconclusive; / = no result given. A selection: hits, their analogues and other compounds. The true share with any hit is near 2.1%. Calls come from the whole dose curve; as a rule, active = well fitted curve in the direction sought with a large enough effect; inconclusive = small, poorly fitted or top-dose-only effect, or another doubt; inactive = no such curve, though single readings can be large; an effect the other way counts as inactive or inconclusive. Potency is the fitted concentration of half-maximal effect.

SMILES | FUS suppressor | aSyn yeast inh | Abeta rescue | TDP-43 yeast inh
COc1cc(CNn2c(C)n[nH]c2=S)cc(Br)c1OCc1ccc(F)cc1 | i | 3.2% | i | 35.5µM*
O=C(CS(=O)(=O)c1ccccc1)Nc1nc(-c2ccc(F)cc2)cs1 | i | -6.5% | i | ?
CCOc1ccccc1N=C1SCC(C)N1C(=O)C1CCN(c2ncnc3sc(C)c(C)c23)CC1 (configuration not stated) | i | 5.6% | i | 20µM*
O=C(Nc1ccccc1)c1cc(C2CCCCN2C(=O)OCc2ccccc2)on1 (configuration not stated) | i | 11.7% | i | 16.8%
CCN(N=O)c1ccc(/C=C2\C=Cc3ccccc32)cc1 | / | 1.9% | / | /
CCCC(=O)NC1=C(Cl)C(=O)c2ccccc2C1=O | / | -82.9% | i | -90.7%
CCOc1ccc(CNC(=O)c2ccc3c(Cl)c4c(nc3c2)CCCC4)cc1 | i | / | i | 11.2µM*
C#CCOc1ccc(/C=C2/C(=O)ON=C2C)cc1Cl | i | 1.7% | i | ?
O=C(OC(c1ccccc1)c1nccc2ccccc12)c1cc([N+](=O)[O-])cc([N+](=O)[O-])c1 (configuration not stated) | / | 9.4% | i | 6.31µM*
COc1ccc(-c2nnc(SCC(=O)Oc3c(C)cccc3C)o2)cc1OC | i | / | i | 12.2%
COCc1cccc(-c2csc(C(O)c3ccc(F)c(F)c3)n2)c1 (configuration not stated) | i | ? | i | 20µM*
COc1ccccc1CNC(=O)c1ccc(-c2ccccc2C(F)(F)F)o1 | i | 15.3% | i | ?
Cc1nn2c(COc3ccc(NC(=O)c4ccccc4Cl)cc3)nnc2c2ccccc12 | 22.4µM* | ? | i | -4.1%
COc1ccc(CNC(=O)C2(C)Cc3c(-c4ccc5c(c4)OCO5)ccnc3O2)cc1OC (configuration not stated) | i | 8.91µM* | i | 19.7%
Cc1ccc(/C=C/C(=O)N2CC(C)CC(C)C2)o1 (configuration not stated) | i | 7.7% | i | 25.1µM*
COc1ccc(/C(O)=C/C(=O)C(=O)NNC(=O)c2ccccc2)cc1 | i | 19.3% | i | -49.1%
COC(=O)c1ccc2nc(-c3ccco3)c(Cc3cccc(F)c3)n2c1 | i | ? | i | 14.1µM*
Cc1cccc(Oc2ccc(S(=O)(=O)N3CCCCC3)cc2NC(=O)C2=COCCO2)c1 | 28.2µM* | -5.9% | i | -20.0%
O=C(NCc1ccccc1)c1nc2ccccc2s1 | i | -18.7% | i | 22.4µM*
Cc1cccc(NC(=O)c2ccc(N3CCCCC3)c([N+](=O)[O-])c2)n1 | / | -13.0% | i | 3.55µM*
COc1ccc(NC(=O)CSc2nc(-c3ccccc3)cc(-c3cc(OC)c(OC)c(OC)c3)c2C#N)c(OC)c1 | i | / | i | 9.5%
Cn1c(-c2ccccc2F)cc2onc(-c3ccccc3)c2c1=O | i | -12.1% | i | 20µM*
CCCc1ccc(NC(=O)C2CCCN(c3cnccn3)C2)cc1 (configuration not stated) | i | ? | i | 31.6µM*
CCOc1ccc(-c2[nH]ncc2Oc2ccccc2OCC)c(O)c1 | i | ? | i | 17.8µM*
CCc1ccc(OCC(=O)NNC(=S)NC(=O)C2CCCCC2)c(Br)c1 | i | 7.08µM* | 7.94µM* | 17.8µM*
SMILES | FUS suppressor | aSyn yeast inh | Abeta rescue | TDP-43 yeast inh
c1cc2cc(-c3c(-c4ccc5c(c4)OCO5)noc3-c3ccsc3)ccc2[nH]1 | i | -3.4% | i | -0.9%
COc1ccc(N2CCN(C(=O)CCn3cnc4onc(-c5ccc(F)cc5)c4c3=O)CC2)cc1 | ? | / | i | ?
O[C@@H]1COC(Nc2ccc(N=Nc3ccccc3)cc2)C[C@@H]1O (some centres not stated) | i | -2.4% | i | 12.6µM*
COc1ccccc1NC(=S)NCCSc1ccc(Cl)cc1 | / | -8.2% | i | 0.0%
CCn1c2ccccc2c2cc(/C=N/n3cn[nH]c3=S)ccc21 | i | 16.7% | i | 15.8µM*
CC(C)c1ccc(Nc2nc(NCc3ccco3)nc(N3CCOCC3)n2)cc1 | i | -19.5% | i | 15.8µM*
CCOC(=O)C1CCCN(C(=O)c2sc(-c3ccccc3)nc2C)CC1 (configuration not stated) | i | 12.7% | i | 0.0%
Cc1c(NC(=O)C(=O)/C=C(/O)c2ccccc2)c(=O)n(-c2ccccc2)n1C | / | 11.2% | i | -49.0%
O=C(CCS(=O)(=O)c1nc(-c2ccc3c(c2)OCO3)cc(C(F)(F)F)n1)Nc1ccc(F)c(Cl)c1 | i | / | i | 1.1%
O=C(CCN1N=C(c2ccccc2)CCC1=O)NCCc1ccc(Cl)cc1 | i | / | i | ?
O=C(/C=C/c1cccs1)NC(=S)NNC(=O)Cc1cccs1 | i | ? | ? | 11.2µM*
CCOC(=O)c1ccccc1NC(=O)Cn1c(=O)n(-c2ccc(CC)cc2)c(=O)c2c(C)c(C(=O)N(C)C)sc21 | i | / | i | 10.6%
COc1ccccc1Nc1nc(N)nc(CSC(=S)N2CC(C)CC(C)C2)n1 (configuration not stated) | i | -0.4% | i | 25.1µM*
O=C(Nc1ccc(N2CCOCC2)cc1Cl)C1CCN(C(=O)OCc2ccccc2)CC1 | i | -0.2% | 10µM* | 0.0%
COc1ccc(C(=O)Nc2ccccc2C(=O)OCc2cc(=O)n3nc(C4CC4)sc3n2)cc1 | i | / | i | 12.9%
O=C(Nc1cc(Sc2ccccn2)cc([N+](=O)[O-])c1)c1cccc(F)c1 | / | 3.2% | i | 22.4µM*
NC(=O)COc1ccc(/C=C2\C(=O)ON=C2c2ccccc2)cc1 | / | 15.8µM* | i | 22.4µM*
Cn1c(=O)c2nc(-c3ccccc3)oc2c2ccccc21 | i | ? | i | 10µM*
COc1cccc(C(=O)NCCSc2c(C)[nH]c3ccccc23)c1OC | i | ? | i | ?
CCOC(=O)c1c(NC(=O)CSc2nnc(C)s2)sc2c1CCN(C)C2 | 25.1µM* | -5.3% | i | -2.2%
COc1ccc(C(=O)Nc2cccc(-c3cn4ccsc4n3)c2)c(OC)c1 | ? | / | i | 5.01µM*
O=[N+]([O-])c1cccc(/C=N\N=C2c3ccccc3-c3ccccc32)c1O | / | -7.9% | i | -32.7%
COc1cnc(-c2ccccn2)nc1Sc1ccc(Cl)cc1 | i | -6.1% | ? | 14.1µM*
O=C1c2ccccc2C(=O)N1C1C=CC=CC=C1 | i | ? | i | 25.1µM*
CCCC[C@@H]1Cc2[nH][nH]c(=O)c2[C@H](c2cccc3ccccc23)O1 | i | -1.4% | i | 11.2µM*
CCS(=O)(=O)Nc1ccc2c(c1)C(=O)N(C)[C@@H]1CC[C@H](CC(=O)N3CCCCC3)O[C@H]1CO2 | i | / | / | /
O=C(c1ccc(Nc2nc3ccccc3n3nnnc23)cc1)N1CCN(c2ccc(F)cc2)CC1 | i | / | ? | 10µM*
